Structures are written as SMILES. Records with an inconclusive call do not appear. Activity calls are given as the source filed them. Calls follow the shape of the dose curve; as a rule, active = well fitted activation curve with a large enough effect; inconclusive = small, poorly fitted or top-dose-only effect; inactive = flat fitted curve, though single readings scatter.

This assay can be described thus: Cellular Toxicity (caspase-3) Hek293 (AID 664).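 Also: cells exposed to compound for 16 h at 37 °C before readout.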 The conditions noted are these: HEK293 caspase-3 activation, DMSO = 0%, 100 µM tamoxifen = 100%; at 92.2 µM (top of the series). The source says: NIH Chemical Genomics Center [NCGC]
NIH Molecular Libraries Screening Centers Network [MLSCN]
National Institutes of Environmental Health Sciences [NIEHS]
National Toxicology Program [NTP]
We have developed a 1536-well cell-based assay for quantitative high throughput screening (qHTS) against a number of cell lines to determine in vitro caspase 3/7 of small molecules. This particular assay uses the Hek 293 cell line which is derived from human embryonic kidney cells.
NCGC Assay Protocol Summary:
The Caspase-Glo 3/7 assay (Promega) is a homogeneous method to measure caspase-3 and caspase-7 activities in cultured cells. The quantitation of caspase 3/7 activity is based on the cleavage of a peptide-aminoluciferin substrate. After caspase cleaves the substrate the free aminoluciferin is liberated and serves as the substrate of luciferase, which generates the light. The luminescent signal is proportional to amount of caspase 3/7 activity present.
Using the Caspase-Glo 3/7 assay, the amount of caspase 3/7 activity was measured in the Hek 293 cell line with complete culture medium following compound treatment for 16 hours. The assay was performed in opaque white 1536-well plates. In the screen, tamoxifen and doxorubicin were used as positive controls. Library compounds were measured for their ability to cause the activation of caspase 3/7 in the cell line, as reflected by an increase in luminescence signal, in a concentration-dependent manner. Data were normalized to the controls for basal activity (DMSO only) and 100% stimulation (100 uM tamoxifen). AC50 values were determined from concentration-response data modeled with the standard Hill equation.
qHTS protocol for caspase 3/7 assay in Hek 293 cells
[Step] [Parameter] [Value] [Description]
2. Time; 5 hr; 37 °C incubation
4. Controls; 23 nL; Tamoxifen 0.23 uM to 100 uM & Doxorubicin 7.0 pM to 100 uM
5. Time; 16 hr; 37 °C incubation
6. Reagent; 5 uL; Caspase-Glo 3/7 reagent
7. Time; 20 min; Room Temperature
8. Detection; Luminescence; Viewlux plate reader
Keywords: caspase 3/7, apoptosis, Hek 293 cell line, luminescence, NTPHTS, NTPHTS_NCGC, NIEHS, EPA, DSSTox, MLSMR, MLSCN, NIH Roadmap, qHTS, NCGC
Turning to `O=C(O)c1c(Cl)cccc1Cl`, the caspase-3 activation was 0.49% (inactive).

In the case of `CCC(C)(C)C(=O)O`, the caspase-3 activation was 1.52% (inactive).

Consider `CCCCCCCCCCCCC1CO1` (stereo not given), for which the caspase-3 activation is 1.51% (inactive).

As to `Cc1c(C(=O)O)cccc1[N+](=O)[O-]`, the caspase-3 activation is 1.44% (inactive).

For `C=CC(=O)NC(C)C`, the caspase-3 activation was 2.01% (inactive).

Take `Cc1ccc(C(C)(C)C)cc1`: the caspase-3 activation is -1.91% (inactive).

For the compound `c1ccc2c(c1)ccc1ncccc12`, the caspase-3 activation is 1.59% (inactive).

In the case of `C=C(C)C(=O)OC`, the caspase-3 activation is 1.97% (inactive).

`COC(=O)CCC(=O)OC`: the caspase-3 activation is -0.32% (inactive).

Consider `CCCCC(CC)COC(=O)CCCCC(=O)OCC(CC)CCCC` (stereo not given), for which the caspase-3 activation is 0.675% (inactive).

For the compound `Cc1cccc2sc(N)nc12`, the caspase-3 activation was 1.8% (inactive).

On to `CC(=O)OC(C)=O`, for which the caspase-3 activation is -0.384% (inactive).

Consider `CCc1ccccc1O`, for which the caspase-3 activation was -1.55% (inactive).

As to `CSCCC=O`, the caspase-3 activation is -2.79% (inactive).

Consider `CCCCC(=O)N(C)C`, for which the caspase-3 activation is 1.13% (inactive).

`Nc1cccc([N+](=O)[O-])c1`: the caspase-3 activation is 0.377% (inactive).

Turning to `O=CNc1ccccc1`, the caspase-3 activation is 1.41% (inactive).

For the compound `OC1CCCC1`, the caspase-3 activation was -1.06% (inactive).

On to `C/C(C=O)=C/c1ccccc1`, for which the caspase-3 activation is 0.188% (inactive).

As for `Fc1ccccc1`, the caspase-3 activation is -1.91% (inactive).

In the case of `CC(=O)Nc1ccc(N)cc1`, the caspase-3 activation is -0.0268% (inactive).

With `FB(F)F`, the caspase-3 activation was 2.37% (inactive).

Take `NC(=O)CCCCC(N)=O`: the caspase-3 activation is -0.72% (inactive).

Turning to `CC(=O)Nc1ccccc1C`, the caspase-3 activation is 3.57% (inactive).

In the case of `O=[N+]([O-])c1ccc(NCCO)c(OCCO)c1`, the caspase-3 activation is 0.203% (inactive).

Regarding `CC(=O)c1cc(C)oc1C`, the caspase-3 activation is 0.799% (inactive).

Consider `CC(C)N=C=NC(C)C`, for which the caspase-3 activation was -0.83% (inactive).

In the case of `C=C(C)OC(C)=O`, the caspase-3 activation is -0.975% (inactive).

On to `O=C(O)c1ccc(Cl)c(Cl)c1`, for which the caspase-3 activation is 0.484% (inactive).

Regarding `Cc1c(N)cccc1[N+](=O)[O-]`, the caspase-3 activation was 1.08% (inactive).

`ClC/C=C/CCl`: the caspase-3 activation is 1.61% (inactive).

On to `O=C(O)c1cccc(Cl)c1Cl`, for which the caspase-3 activation was -1.27% (inactive).

For `COc1cccc(N)c1`, the caspase-3 activation was 7.74% (inactive).

Turning to `C1CCOC1`, the caspase-3 activation was -1.25% (inactive).

On to `Cc1ccc(C(=O)O)cc1`, for which the caspase-3 activation was 0.649% (inactive).

Regarding `Cc1ccc(C#N)cc1`, the caspase-3 activation was 0.103% (inactive).

Consider `N#CC1(O)CCCCC1`, for which the caspase-3 activation is 1.67% (inactive).

With `CCCCC(CC)COCC1CO1` (stereo not given), the caspase-3 activation was -2.33% (inactive).

Consider `CC(=O)OCCC(C)C`, for which the caspase-3 activation was -0.0363% (inactive).

`CCOc1ccc(NC(C)=O)cc1N`: the caspase-3 activation was -1.58% (inactive).
